This is a sample that favours compounds with a hit; in the whole collection about 21% have one here.
AMA1-RON2 inh = qHTS for Inhibitors of AMA1-RON; Towards Development of Antimalarial Drug Lead: Primary Screen; Plasmodium falciparum AMA1 (3D7) - RON2 peptide interaction; Potency, µM (highest dose often 58.2 µM), for inactives: at the top dose activity change, negative = inhibition, hits mostly inhibitors; actives 0.2% (n = 360,000); AlphaScreen AMA1-biotinylated RON2 peptide binding;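 note: potency is the fitted concentration of half-maximal effect; 0% = vehicle wells and -100% = peptide control; nearly all actives have a fitted effect of over 45% in size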
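AMA1 (3D7) with his tag at 25 nM final met compounds first, then biotinylated RON2 peptide at 25 nM; detection used donor plus acceptor beads, 10 µg/mL apiece, read by AlphaScreen after 30 min at room temperature.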
HCV inh = qHTS Assay for Inhibitors of Hepatitis C Virus (HCV); Huh7.5.1 HCVcc-Cre infection, luciferase reporter, 44 h; Potency, µM (titrated, usually from 41.8 µM), without a hit: at the top dose activity change, negative = inhibition, most hits filed as inhibitors; actives 3.4% (n = 340,000); note: potency is the fitted concentration of half-maximal effect; % is set by controls: 0 for no effect and ±100 for the full control effect
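Luciferase read-out (15 sec integration) after a 15 min room-temperature substrate step quantifies HCVcc-Cre infection. Cells, 1,000 per well, had compound added 4 h post-plating, then virus at ~0.5 moi, and were cultured 44 h.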
CHX counter = Cycloheximide Counterscreen for Small Molecule Inhibitors of Shiga Toxin; cell reporter, cycloheximide protein synthesis inhibition counterscreen; max response, %; AID 2314, 2010; actives 12% (n = 300,000); in the data active = max response mostly above about 13%, no sharp cut-off; inactive = mostly below about 14%; note: read at 38.3 µM for the half of the compounds with a filed dose; 0% is about no effect
Shiga toxin inh = A qHTS for Small Molecule Inhibitors of Shiga Toxin | Vero cells, Shiga toxin protein synthesis inhibition reporter | inhibition, % at 38.7 µM | actives 9.2% (n = 290,000) | AID 2315, 2010; in the data active = inhibition mostly above about 28%, no sharp cut-off; inactive = mostly below about 43%; note: 0% is about no effect
Pf growth 48h = Primary qHTS for delayed death inhibitors of the malarial parasite plastid, 48 hour incubation; P. falciparum luciferase growth in erythrocytes, 48 h; Potency, µM (doses to about 28.7 µM), for the others: top-dose activity change, negative = inhibition, hits mostly inhibitors; actives 5.9% (n = 310,000); AID 504832, 2011; note: potency is the fitted concentration of half-maximal effect; % is set by controls: 0 for no effect and ±100 for the full control effect
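Here the parasites carry a stable luciferase gene and grow inside erythrocytes in Albumax-based RPMI medium with compound for one erythrocytic cycle. Activity is scored as loss of luminescent signal.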
Pf growth 96h = Primary qHTS for delayed death inhibitors of the malarial parasite plastid, 96 hour incubation | actives 6.9% (n = 320,000) | Potency, µM (doses to about 28.7 µM), without a hit: at the highest dose activity change, negative = inhibition, most hits filed as inhibitors | P. falciparum luciferase reporter growth, 96 h | AID 504834, 2011; note: potency is the fitted concentration of half-maximal effect; % is set by controls: 0 for no effect and ±100 for the full control effect
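Luminescence readout: decreased luciferase signal marks inhibited growth of reporter-expressing P. falciparum in infected red cells (2% hematocrit, 0.05% parasitemia final), exposed to compound two generations (96 h, 37 C, 5% CO2).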
An asterisk follows results filed as active; ? = inconclusive; nt = no result given; + = active, no number; ! = not active in a repeat; [ ] = dose if it differs, or a comment. Unless noted, calls come from the whole dose curve; as a rule, active = well fitted curve in the direction sought with a large enough effect; inconclusive = small, poorly fitted or top-dose-only effect, or another doubt; inactive = no such curve, though single readings can be large; an effect the other way counts as inactive or inconclusive.

SMILES | AMA1-RON2 inh | HCV inh | CHX counter | Shiga toxin inh | Pf growth 48h | Pf growth 96h
Cc1nn(C)c(C)c1/C=C/C(=O)c1ccc(Cl)cc1Cl | -9% | 7.9µM* | 7 | 39 | ? | -7%
COc1cccc(-c2cc(C(=O)NCc3ccco3)c3ccccc3n2)c1 | -5% | ? | -3 | nt | ? | ?
COC(=O)C1=C(c2ccc(F)cc2F)C[C@@H]2CC[C@H]1N2C(=O)NCc1ccc(C(F)(F)F)cc1 | 3% | -27% | nt | nt | 12µM* | ?
CCCCc1nnc(NC(=O)c2ccccc2OCc2c(C)noc2C)s1 | 0% | 1% | nt | nt | 9.3µM* | 0.93µM*
NS(=O)(=O)c1cccc(NC(=O)c2cncc(Br)c2)c1 | 0% | 8% | 7 | 31 | 25% | 44%
CCOC(=O)Cn1c(=O)sc2ccccc21 | 3% | -5% | -5 | -5 | 7% | 34%
CN(C(=O)c1ccc(NC(=O)Cc2ccc(NC(=O)C3CCN(C(=O)C4CCCC4)CC3)cc2)cc1)C1CC1 | ? | -2% | nt | nt | ? | 2.1µM*
CC(C)(C)OC(=O)NCCCCCO | 5% | ? | 27* | 27* | -7% | 45%
Cc1c(NC(=O)C(C)OC(=O)c2cc(Cl)ccc2O)c(=O)n(-c2ccccc2)n1C (stereo not drawn) | -1% | 13% | -2 | -14 | -14% | ?
COc1ccccc1OCC#CCN1CCCC1 | -2% | 19% | -2 | -11 | 7% | ?
Cc1cc(C)c2[nH]c(=O)c(C(c3nnnn3Cc3ccc4c(c3)OCO4)N3CCCCC3)cc2c1 (stereo not drawn) | -9% | 15% | 0 | -17 | -15% | -3%
CCCS(=O)(=O)NC(=O)C1(C)CCN(C(=O)C2(c3ccc(Cl)cc3)CCCC2)C1 (stereo not drawn) | -5% | nt | nt | nt | nt | nt
Oc1ccc(C=Nc2cccc3ccccc23)c(O)c1 | 9% | -9% | 14* | 30 | -20% | 43%
CCOC(=O)N1CCN(c2ccnc3cc(Cl)ccc23)CC1 | -3% | -5% | -3 | 21 | 2.6µM* | 2.3µM*
C=CCNC(=S)NNC(=O)c1ccccc1OCC | 99% | 23% | 1 | -4 | 30% | 23%
O=C(COC(=O)C1CC1)c1c[nH]c2ccccc12 | -7% | -23% | 57* | 76* | 36% | 5%
O=c1oc2ccccc2cc1-c1cn2cccnc2n1 | -9% | -9% | 57* | 103* | 212% | 8%
O=C(COC(=O)CN1C(=O)C2CCCCC2C1=O)NCc1ccc(Cl)cc1Cl (stereo not drawn) | -5% | 11% | nt | nt | 1% | 6%
COc1cc2sc(-c3ccccc3OC)c(-c3ccc(OCCN4CCCCC4)cc3)c2cc1OC | ? | 11µM* | nt | nt | nt | nt
CCCOc1c(Cl)cc(/C=N/O)cc1OCC | 0% | ? | -5 | 6 | nt | -23%
COc1ccc(CCCNC(=O)C2Cc3c(-c4ccc5c(c4)OCO5)ccnc3O2)cc1 (stereo not drawn) | -12% | nt | nt | nt | nt | nt
CC(=O)c1cccc(CN2CCC(C(=O)Nc3ccc(-c4cccc(C)c4)cc3)CC2)c1 | -1% | ? | -2 | 3 | 4.1µM* | -29%
Cc1cc(=O)n2nc(N3CCC(C(=O)NCCc4ccc(Cl)cc4)CC3)sc2n1 | 3% | -20% | 1 | -2 | -22% | 0%
O=S(=O)(c1cccc(Br)c1)N1CCN(C(=S)NCC2CCCO2)CC1 (stereo not drawn) | -9% | 7% | nt | nt | ? | ?
COc1ccc(CNC(=O)C2=CCN(S(=O)(=O)c3ccc(C)cc3)CC2)cc1 | 1% | 2% | 2 | -22 | -19% | -25%
SMILES | AMA1-RON2 inh | HCV inh | CHX counter | Shiga toxin inh | Pf growth 48h | Pf growth 96h
CSc1cccc(NC(=O)/C=C/c2ccccc2)c1 | -4% | ? | 36* | 71* | 119% | 10µM*
Cc1ccc(N(Cc2ccccc2)C(=O)c2cc(S(=O)(=O)N3CCOCC3)ccc2Cl)cc1 | -14% | ? | nt | nt | ? | 13µM*
CC(OC(=O)CNC(=O)COc1ccccc1)C(=O)N(C)Cc1ccccc1 (stereo not drawn) | -2% | 2% | nt | nt | -16% | 22%
CCCCCCc1ccc(N2C[C@H](Cc3ccccc3)[C@@H](CC(=O)Nc3ccccc3)C2=O)cc1 | 7% | -54% | 17* | 44* | ? | ?
CCCCCC(C)N (stereo not drawn) | nt | nt | nt | nt | ? | 12µM*
CS(=O)(=O)CCC(C(=O)O)N1C(=O)c2ccc(Oc3ccc(Cl)cc3)cc2C1=O (stereo not drawn) | 7% | 11% | -5 | -2 | -9% | -4%
CSc1nc2ccccc2n1CC(=O)Nc1c(C)cccc1C | 1% | -1% | -1 | -10 | 2% | 7.4µM*
Cc1[nH]c2ccccc2c1C(=O)C(=O)N(C)C1CCCCC1 | -2% | 2% | 2 | 11 | 2.6µM* | 2.6µM*
Nc1cc(N)nc(SCCOc2ccccc2F)n1 | -8% | ? | 70* | 121* | 76% | 9%
Cc1nn(-c2nnc(NC3CCCCC3)nn2)c(C)c1Br | 1%[11.6 µM] | -2% | 47* | + | ? | ?
CCOC(=O)C(=O)N(Nc1ccccc1C)c1ccccc1C | -1% | 6% | -3 | -14 | ? | -13%
COc1ccc(S(=O)(=O)N2CCC[C@H]2C(=O)N2CCC[C@H]2C(=O)N[C@@H](C)c2ccccc2)cc1C | 0% | nt | nt | nt | nt | nt
COc1ccc(-c2cc3nc4n(c(=O)c3s2)CCCCC4)cc1 | -4% | ? | 49* | 78* | 320% | 196%
Clc1cccc(CSc2ccc(-c3cccnc3)nn2)c1 | 1% | 15% | 29* | 51 | -6% | 12%
Cc1ccc(S(=O)(=O)N[C@H](C(=O)OCC(=O)NC(=O)Nc2ccc3c(c2)OCCO3)C(C)C)cc1 | -1%[2.32 µM] | 17% | 19* | 14 | 33% | 38%
Cc1ccccc1CSc1nsc(N)n1 | -3% | 17% | 13 | 26 | 3% | 6%
CCN(CC)c1ccc(C=Nc2cc(C)ccc2C)c(O)c1 | ? | -23% | -3 | 14 | 13% | 13%
CCc1ccc(/C=N/Nc2nn[nH]n2)cc1 | 59% | 8% | -2 | -3 | 7% | -16%
COc1ccc(CC(=O)NNC(=O)c2ccc(Br)o2)cc1 | 56% | 11% | 2 | -12 | -5% | -8%
CC1CN(S(=O)(=O)c2cc(C(=O)NCc3ccncc3)ccc2Cl)CC(C)O1 (stereo not drawn) | -6% | 15% | nt | nt | ? | ?
CCC(=O)N1CCN(c2ccnc3cc(Cl)ccc23)CC1 | -7% | 17% | -2 | -2 | 13µM* | 12µM*
